# aSyn UTR inh: MLPCN primary screen, SNCA 5' untranslated region; alpha-synuclein 5'UTR reporter, inhibitor activity; actives 0.82% (n = 300,000); AID 1813; inhibition, % (tested at 7.5 µM); in the data active = inhibition above about 60%;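 also: H4 neuroglioblastoma cells stably carrying SNCA 5'UTR luciferase fusion; 0% = DMSO wells and 100% = positive control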
# KLF5 inhibitor: inhibitors of KLF5 expression; inhibition, % at 5 µM; actives 0.23% (n = 290,000); DLD-1 KLF5 promoter-luciferase reporter, luminescence;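 active = inhibition above a per-plate limit of that plate's mean compound inhibition plus 3 SD, cut at about 60% in these data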;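 also: 0% = DMSO wells and 100% = LY294002 at 200 µM; higher means less KLF5 promoter-driven luciferase light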
# IEC-6 cytotox: kills IEC-6 intestinal cells in KLF5 counter-screen; IEC-6 cytotoxicity, luminescence viability; inhibition, % at 5 µM; actives 0.78% (n = 290,000); in the data active = inhibition above about 22%;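 also: 0% = plate median of test compound wells and 100% = cytotoxic reference compound wells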
# APP 5UTR inh: APP translation inhibition; SH-SY5Y APP 5'UTR-luciferase reporter, luminescence; inhibition, % at 2 µM; actives 0.82% (n = 190,000); AID 1285;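 active = inhibition above a set limit, derived from the sample mean plus 3 SD, cut at about 45% in these data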
# BaF3 parental: reduces parental Ba/F3 cell viability, JAK2V617F counter-screen. inhibition, % at 5.6 µM. actives 1.1% (n = 220,000). CellTiter-Glo ATP luminescence. AID 1486;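 active = inhibition above a per-campaign cutoff, the mean inhibition of all tested compounds plus 3 SD, cut at about 27% in these data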;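 also: 0% = DMSO wells and 100% = JAK Inhibitor I control wells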
# Ba/F3 V617F tox: lowers viability of Ba/F3 cells expressing EpoR and JAK2V617F; ATP luminescence; inhibition, % at 5.6 µM; actives 1.1% (n = 220,000);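 active = inhibition above the campaign mean plus 3 SD over all tested compounds, cut at about 24% in these data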;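 also: cytokine-independent growth of Ba/F3 cells driven by EpoR plus mutant JAK2; 0% = DMSO-treated cells and 100% = JAK inhibitor I control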
# * = called active by the depositor; ? = inconclusive; . = no result given. Hits are enriched below; roughly 2.2% of the tested compounds scored in any of these assays.
SMILES,aSyn UTR inh,KLF5 inhibitor,IEC-6 cytotox,APP 5UTR inh,BaF3 parental,Ba/F3 V617F tox
Fc1ccc(-c2csc(-c3cccnc3)n2)cc1F,-51,-41,4,.,.,.
Cc1sc2ncnc(NC3CCN(Cc4ccccc4)CC3)c2c1C,-26,-7,16,4,34*,33*
CCOC(=O)c1c(C)[nH]c(C(=O)COC(=O)/C=C/c2ccc(OC(F)F)cc2)c1C,-2,-12,-2,3,65*,9
O=C(NCCCN1CCOCC1)c1ccc(/C=C2\Oc3ccccc3N(Cc3ccccc3F)C2=O)cc1,-40,-15,-1,.,.,.
COc1ccc(-c2csc3ncnc(N4CCN(c5ccc(OC)cc5)CC4)c23)cc1,-3,-7,2,.,.,.
Cc1ccc(C)c(S(=O)(=O)N2CCCC2CNC(=O)C(=O)NC2CCCC2)c1 (stereo not drawn),10,.,.,.,.,.
O=[N+]([O-])c1ccc(N/N=C/c2cccc(O)c2O)cc1,-170,-4,2,.,.,.
O=c1[nH]c(-c2cccnc2)nc2sc(-c3ccccc3)cc12,-119,-6,4,75*,6,-2
Cc1cc(C(F)F)n2nc(C(=O)Nc3cccnc3Cl)nc2n1,8,3,4,-4,95*,-4
CCCOc1ccc(OCCSc2nnc(N)s2)cc1,-89,-107,5,5,40*,24*
O=C1OCC2=C1C(c1ccc3c(c1)OCO3)Sc1ccccc1N2 (stereo not drawn),-7,-15,-2,-9,8,1
CCCCOc1ccc(NC(=O)C(=O)NCCCn2ccnc2)cc1,66*,-12,3,7,4,0
Cc1ccc(NC(=S)N=Nc2c(O)n(C)c3ccc(S(=O)(=O)N4CCOCC4)cc23)cc1,75*,7,5,69*,7,2
CCCCc1ccc(NC(=O)CSC2=C(C#N)C(c3ccco3)C3=C(CCCC3=O)N2)cc1 (stereo not drawn),24,-22,-6,11,5,-1
N#Cc1c(NC(=O)CSc2ncn[nH]2)sc2c1CCCCC2,82*,2,3,79*,4,0
COCCNC(=O)/C(C#N)=C\c1ccc(CNC(=O)C(=O)Nc2ccc(C)c(C)c2)o1,9,3,3,-16,10,2
Cc1cc(=O)[nH]c(N/N=C/c2ccccn2)n1,74*,-33,2,65*,2,10
CC(C)CC(C(=O)NC(C)(C)C)N(Cc1ccccc1Cl)C(=O)c1snc(C(N)=O)c1N (stereo not drawn),20,-27,-3,.,.,.
O=C(C[n+]1cc(-c2ccc(Cl)cc2)n2c1CCCCC2)c1ccccc1,-44,-22,-6,.,43*,28*
Cc1ccc(NC2=C(Cl)C(=O)c3ccccc3C2=O)cc1,?,-9,2,96*,4,3
Cc1ccccc1C[n+]1cccc2ccccc21,-19,.,.,.,.,.
CC(=O)N1CCc2c(sc(NC(=O)c3ccc(S(=O)(=O)N(C)C)cc3)c2C#N)C1,5,-25,-5,4,4,-2
COC(=O)c1ccccc1NC(=O)C1CC(=O)N(c2ccc(C)cc2)C1 (stereo not drawn),-2,-37,-5,1,54*,-1
CCc1ccc(C2CC(=O)N3CN(c4ccccc4)CSC3=C2C#N)cc1 (stereo not drawn),12,-7,4,1,-1,3
CCOc1c(Br)cc(C(N)=O)cc1OCc1ccccc1,4,-4,0,0,4,-2
SMILES,aSyn UTR inh,KLF5 inhibitor,IEC-6 cytotox,APP 5UTR inh,BaF3 parental,Ba/F3 V617F tox
C=CCNC(=O)COC(=O)c1cc(S(=O)(=O)N2CCCCC2)ccc1Cl,10,-18,6,2,3,1
O=[N+]([O-])c1cccc(-c2cc3cccc[n+]3cc2-c2cccc([N+](=O)[O-])c2)c1,1,-3,1,1,0,3
COc1ccc(/C=C2\SC(=S)N(CCC(=O)Nc3ccc(C(=O)O)cc3)C2=O)cc1,-5,-16,-7,.,.,.
COc1cc(/C=N/NC(N)=S)cc(Br)c1OCc1ccccc1F,-74,-20,9,-20,53*,65*
CC(=O)O[C@H]1C(=O)[C@@]2(C)[C@H]([C@H](OC(=O)c3ccccc3)[C@]3(O)C[C@H](OC(=O)[C@H](O)C(NC(=O)c4ccccc4)c4ccccc4)C(C)=C1C3(C)C)[C@]1(OC(C)=O)CO[C@@H]1C[C@@H]2O (stereo partly drawn),72*,.,.,.,.,.
CCOc1ccc(C(O)(CCC(C)C)C(CN2CCOCC2)c2ccccc2)cc1 (stereo not drawn),21,-16,-3,.,.,.
C/C(=C1/SC(N2CCCC2)=NC1=O)c1ccc(Br)cc1,2,0,8,-25,28*,34*
COc1ccc(NC(=O)c2c(NC(=O)CCC(=O)O)sc(-c3ccccc3)c2C)cc1,-76,-5,-9,16,0,-6
COc1cc(/C=C2/SC(=S)N(CC(=O)NC(C)(C)C)C2=O)cc(OC)c1OC,5,-22,-1,4,5,2
CC1CCC(C(C)C)C(OC(=O)Cn2c(-c3ccc(Cl)cc3)[n+](C)c3ccccc32)C1 (stereo not drawn),?,-17,8,.,95*,99*
COc1ccc(CCNC(=O)CSc2nnnn2-c2ccccc2)cc1,-15,-15,-4,48*,-2,-4
COc1cc(/C=C/c2ccc(O)cc2)cc(OC)c1,-156,-81,8,.,-5,11
CCN(CC)c1ccc2c(-c3ccc(S(=O)(=O)O)cc3S(=O)(=O)[O-])c3ccc(=[N+](CC)CC)cc-3oc2c1,80*,-14,9,.,.,.
CCc1ccc(S(=O)(=O)/N=C2/C=C(Sc3ncn[nH]3)C(=O)c3ccccc32)cc1,.,-5,1,75*,34*,71*
Cc1ccc(C#CC[N+]2(C)CCCCC2)cc1,-1,-45,4,.,57*,54*
COc1ccc(-c2cc(=O)c3ccccc3o2)cc1,-216,.,.,.,.,.
Cc1ccc(-n2c(CCC(=O)O)ccc2-c2cccs2)cc1C,2,5,-2,-18,55*,0
O=C(N=C1SC2CS(=O)(=O)CC2N1c1ccc(Br)cc1)C1CCCO1 (stereo not drawn),1,-12,-10,.,.,.
O=C(C[N+]1(CC#Cc2ccccc2)CCOCC1)c1ccc(Cl)cc1,-15,1,9,-27,5,6
CC(=O)Oc1ccc(C2C3=C(CC(C)(C)CC3=O)Nc3cc4c(cc32)OCCO4)cc1 (stereo not drawn),14,-8,2,-10,8,2
CC(=O)N1CCN(c2ccccc2NC(=O)c2ccc(C#N)cc2F)CC1,-23,-2,2,3,90*,1
CCCn1c2c(c(O)c(C(=O)Nc3nc4ccccc4s3)c1=O)CCCC2,-17,-21,5,-6,81*,5
COc1ccccc1/C=C/C(=O)Nc1ccc(S(=O)(=O)Nc2cc(C)nc(C)n2)cc1,21,-3,-6,.,.,.
COc1c(Cl)cc(Cl)cc1/C=N/n1cnnc1,17,-13,-5,55*,-2,-4
O=C(NC(=S)NCC1CCCO1)c1ccc(Br)o1 (stereo not drawn),-108,-78,3,-33,-3,-5
COc1ccc(COc2cc(-c3cccc(OC)c3)nc3ccc(NC(=O)C(C)C)cc23)cc1,-135,23,12,14,70*,61*
C/C(=N\S(=O)(=O)c1ccc(C)cc1)N1CCCCC1,13,-20,0,-2,80*,1
O=C(Nc1ccccn1)c1onc2c1CCCC2,96*,-100,4,-150,8,2
CC(C(=O)N1CCOCC1)n1cc([N+](=O)[O-])cn1 (stereo not drawn),4,-23,0,-19,0,-5
